VHR inh abs – VHR1 phosphatase inhibitors, primary screen, biochemical, absorbance, uHTS. recombinant VHR phosphatase, pNPP absorbance. inhibition, % at 13.3 µM. hit rate 0.52% among 290,000. AID 1654, 2009; in the data active means inhibition above about 50%
Target sequence (P51452 whole entry, looked up): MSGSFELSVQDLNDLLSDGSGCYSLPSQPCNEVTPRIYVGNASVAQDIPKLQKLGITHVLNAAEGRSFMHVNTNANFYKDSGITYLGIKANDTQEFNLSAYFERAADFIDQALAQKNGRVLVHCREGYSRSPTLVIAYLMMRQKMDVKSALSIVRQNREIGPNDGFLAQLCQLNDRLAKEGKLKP
SARS 3CLpro inh – SARS-CoV 3CLpro protease inhibitors, primary screen, biochemical, quenched FRET. inhibition, % at 6 µM. recombinant SARS-CoV 3CLpro, quenched FRET peptide cleavage. Replicase polyprotein 1ab (Severe acute respiratory syndrome coronavirus), P0C6X7. AID 1706, 2009. hit rate 0.14% among 290,000; in the data active means inhibition above about 12%
Bead autofluor – counter-screen for toxin protease inhibitors: compound fluorescence; compound autofluorescence counterscreen, microsphere flow cytometry; active compounds read high; fluorescence intensity (no concentration beside the values); hit rate 3.1% among 360,000; AID 624483; in the data active means fluorescence intensity above about 16000; inconclusive means no clear call, values can overlap the other calls
BoNT F protease – BoNT/F light chain protease inhibitors, primary screen, biochemical, flow cytometry, MLPCN library; Botulinum neurotoxin type F light chain protease (Clostridium botulinum); Multiplex microsphere protease cleavage assay; inhibition, % at 10 µM; hit rate 0.22% among 360,000; AID 588497, 2011; in the data active means inhibition above about 35%, passing the limit was not always enough; inconclusive means no clear call, values can overlap the other calls
BoNT-A LC inh2 – BoNT/A light chain protease inhibitors, primary screen, biochemical, flow cytometry, MLPCN library | inhibition, % at 10 µM | hit rate 0.17% among 360,000 | AID 588499, 2011 | multiplex microsphere protease substrate cleavage | Botulinum neurotoxin type A light chain protease (Clostridium botulinum A str. ATCC 3502)
Anthrax LF prot – Bacillus anthracis LF protease inhibitors, primary screen, biochemical, multiplex microsphere, MLPCN library | inhibition, % at 10 µM | AID 588501, 2011 | Lethal factor (Bacillus anthracis), P15917 | hit rate 0.12% among 360,000 | multiplex microsphere protease cleavage assay
A number is an active result. Hits are enriched below; roughly 3.9% of the tested compounds scored in any of these assays. Unless noted, no stated cut-off is given here; in the data, active means inhibition above about 30%; inconclusive means no clear call, values can overlap the other calls; inactive means below that.

How did CC(C)(C)NC(=O)COc1coc(CN2CCN(Cc3ccccc3)CC2)cc1=O do in these assays?
VHR inh abs: inactive; SARS 3CLpro inh: inactive; Bead autofluor: inactive; BoNT F protease: inactive; BoNT-A LC inh2: inactive; Anthrax LF prot: inactive

Results for CCCCn1c(SCC(=O)NCc2ccco2)nc2ccc(N3CCOCC3)cc2c1=O ?
VHR inh abs: inactive; SARS 3CLpro inh: inactive; Bead autofluor: 22158; BoNT F protease: inactive; BoNT-A LC inh2: inactive; Anthrax LF prot: inactive

How did C[C@H](NC(=O)[C@@H]1Cc2ccccc2CN1)C(=O)NC1CCCC1 do in these assays?
VHR inh abs: inactive; SARS 3CLpro inh: inactive; Bead autofluor: inactive; BoNT F protease: inactive; BoNT-A LC inh2: inactive; Anthrax LF prot: inactive

What do the screens show for `CCOC(=O)NC1(NCC(C)C)Oc2ccccc2O1`?
VHR inh abs: inactive; SARS 3CLpro inh: inactive; Bead autofluor: 16411; BoNT F protease: inactive; BoNT-A LC inh2: inactive; Anthrax LF prot: inactive

Results for COc1ccc(-c2nn(-c3ccccc3)cc2/C=C2/SC(=S)N(Cc3ccco3)C2=O)c(C)c1 ?
VHR inh abs: inactive; SARS 3CLpro inh: inactive; Bead autofluor: inactive; BoNT F protease: 37; BoNT-A LC inh2: 30; Anthrax LF prot: 36

How did Cc1csc(Sc2ccc([N+](=O)[O-])cc2C(=O)OCC(=O)NC(=O)NC(C)(C)C)n1 do in these assays?
VHR inh abs: inactive; SARS 3CLpro inh: inactive; Bead autofluor: inactive; BoNT F protease: inactive; BoNT-A LC inh2: inactive; Anthrax LF prot: inactive

What do the screens show for `COC(=O)c1ccc(NC(=O)Cn2nc(C(=O)Nc3ccc(C)cc3)ccc2=O)cc1`?
VHR inh abs: inactive; SARS 3CLpro inh: inactive; Bead autofluor: inactive; BoNT F protease: inactive; BoNT-A LC inh2: inactive; Anthrax LF prot: inactive

Results for Cc1nn(S(=O)(=O)c2ccccc2)c(C)c1S(=O)(=O)N1CCOCC1 ?
VHR inh abs: inactive; SARS 3CLpro inh: inactive; Bead autofluor: inactive; BoNT F protease: inactive; BoNT-A LC inh2: inactive; Anthrax LF prot: inactive

Results for Cc1ccc(C(=O)OC(C(=O)O)C(OC(=O)c2ccc(C)cc2)C(=O)O)cc1 (stereo not drawn) ?
Bead autofluor: inactive; BoNT F protease: inactive; BoNT-A LC inh2: inactive; Anthrax LF prot: inactive

Results for Fc1ccccc1OCCCN1CCOCC1 ?
VHR inh abs: inactive; SARS 3CLpro inh: inactive; Bead autofluor: 17023; BoNT F protease: inactive; BoNT-A LC inh2: inactive; Anthrax LF prot: inactive

How did C#CCn1c(S(=O)(=O)Cc2ccc(C)cc2)nc(-c2ccccc2)c1-c1ccccc1 do in these assays?
VHR inh abs: inactive; SARS 3CLpro inh: inactive; Bead autofluor: 17325; BoNT F protease: inactive; BoNT-A LC inh2: inactive; Anthrax LF prot: inactive

What do the screens show for `CCC(Sc1nc(C)cc(=O)[nH]1)C(=O)Nc1nc(-c2ccccc2)cs1` (stereo not drawn)?
VHR inh abs: inactive; SARS 3CLpro inh: inactive; Bead autofluor: 22493; BoNT F protease: inactive; BoNT-A LC inh2: inactive; Anthrax LF prot: inactive

How did CCOC(=O)NC1(C(F)(F)F)C(=O)N(Cc2ccccc2)C2=C1C(=O)CC(C)(C)C2 (stereo not drawn) do in these assays?
VHR inh abs: inactive; SARS 3CLpro inh: inactive; Bead autofluor: 25964; BoNT F protease: inactive; BoNT-A LC inh2: inactive; Anthrax LF prot: inactive

How did CCC1CCCCN1S(=O)(=O)c1ccc(NC(=O)C2CCCO2)cc1 (stereo not drawn) do in these assays?
VHR inh abs: inactive; SARS 3CLpro inh: inactive; Bead autofluor: inactive; BoNT F protease: inactive; BoNT-A LC inh2: inactive; Anthrax LF prot: inactive

What do the screens show for `O=C1C2CC=CCC2C(=O)N1CC(=O)N(Cc1ccccc1)C1CCS(=O)(=O)C1` (stereo not drawn)?
VHR inh abs: inactive; SARS 3CLpro inh: inactive; Bead autofluor: 22395; BoNT F protease: inactive; BoNT-A LC inh2: inactive; Anthrax LF prot: inactive

How did COc1cccc(C(=O)CN(C(=O)c2ccc(Cl)c(Cl)c2)N2C(=O)c3ccccc3C2=O)c1 do in these assays?
VHR inh abs: inactive; SARS 3CLpro inh: inactive; Bead autofluor: 16849; BoNT F protease: inactive; BoNT-A LC inh2: inconclusive; Anthrax LF prot: inactive

Results for COc1cccc(C(=O)Nc2ccc(S(=O)(=O)N3CCN(C)CC3)cc2)c1 ?
VHR inh abs: inactive; SARS 3CLpro inh: inactive; Bead autofluor: inactive; BoNT F protease: inactive; BoNT-A LC inh2: inactive; Anthrax LF prot: inactive

Results for CCN(CC)CCCCCCCCOC(=O)c1cc(OC)c(OC)c(OC)c1 ?
Bead autofluor: inactive; BoNT F protease: inactive; BoNT-A LC inh2: inactive; Anthrax LF prot: inactive

Results for CN1C(=O)CC(N2CCN(c3ccc(Cl)c(Cl)c3)CC2)C1=O (stereo not drawn) ?
VHR inh abs: inactive; SARS 3CLpro inh: inactive; Bead autofluor: 16251; BoNT F protease: inactive; BoNT-A LC inh2: inactive; Anthrax LF prot: inactive

What do the screens show for `CC1(C)C2([N+](=O)[O-])CN3CC1([N+](=O)[O-])CN(C2)C3c1ccccc1` (stereo not drawn)?
VHR inh abs: inactive; SARS 3CLpro inh: inactive; Bead autofluor: 22107; BoNT F protease: inactive; BoNT-A LC inh2: inactive; Anthrax LF prot: inactive

What do the screens show for `O=C(CSc1ccccn1)N1CCN(c2ccccc2)CC1`?
VHR inh abs: inactive; SARS 3CLpro inh: inactive; Bead autofluor: 16913; BoNT F protease: inactive; BoNT-A LC inh2: inactive; Anthrax LF prot: inactive

Results for COc1ccc(N=c2oc3c(OC)cccc3cc2C(=O)NCc2ccco2)cc1OC ?
VHR inh abs: inactive; SARS 3CLpro inh: inactive; Bead autofluor: 19539; BoNT F protease: inactive; BoNT-A LC inh2: inconclusive; Anthrax LF prot: inactive

Results for NC(=O)CSc1nnc(-c2ccc(O)cc2)n1Cc1ccco1 ?
VHR inh abs: inactive; SARS 3CLpro inh: inactive; Bead autofluor: inactive; BoNT F protease: inactive; BoNT-A LC inh2: inactive; Anthrax LF prot: inactive

What do the screens show for `COc1ccc(CCNC(=O)CC2Nc3ccccc3NC2=O)cc1OC` (stereo not drawn)?
VHR inh abs: inactive; SARS 3CLpro inh: inactive; Bead autofluor: 24834; BoNT F protease: inactive; BoNT-A LC inh2: inactive; Anthrax LF prot: inactive

How did COc1ccc(CNc2nc(S(=O)(=O)c3ccccc3)c(Cl)s2)cc1OC do in these assays?
VHR inh abs: inactive; SARS 3CLpro inh: inactive; Bead autofluor: inactive; BoNT F protease: inactive; BoNT-A LC inh2: inactive; Anthrax LF prot: inactive

How did Cc1nnc(-c2cccc(Br)c2)c2cn(-c3ccc(Br)cc3)nc12 do in these assays?
VHR inh abs: inactive; SARS 3CLpro inh: inactive; Bead autofluor: 17435; BoNT F protease: inactive; BoNT-A LC inh2: inactive; Anthrax LF prot: inactive

What do the screens show for `CCc1ccccc1NC(=O)CN1CCC(NC(=O)COC)CC1`?
VHR inh abs: inactive; SARS 3CLpro inh: inactive; Bead autofluor: 23013; BoNT F protease: inactive; BoNT-A LC inh2: inconclusive; Anthrax LF prot: inactive

How did COc1ccc(-c2cc(C(=O)N3CCCc4ccccc43)no2)cc1OC do in these assays?
VHR inh abs: inactive; SARS 3CLpro inh: inactive; Bead autofluor: 22113; BoNT F protease: inactive; BoNT-A LC inh2: inactive; Anthrax LF prot: inactive

What do the screens show for `OC[C@@H]1CN(Cc2cccc(C(F)(F)F)c2)C[C@H](n2cnc3c(NCc4ccco4)ncnc32)O1`?
Bead autofluor: inactive; BoNT F protease: inactive; BoNT-A LC inh2: inactive; Anthrax LF prot: inactive

How did O=C(/C=C/c1ccc(-c2ccccc2)o1)c1ccccc1 do in these assays?
VHR inh abs: inactive; SARS 3CLpro inh: inactive; Bead autofluor: inactive; BoNT F protease: inactive; BoNT-A LC inh2: 63.0; Anthrax LF prot: 31.3

Bioassay records from PubChem BioAssay.
